Data taken from PubChem BioAssay (NCI).
Several values for one entry are separate records, joined by “and”; a condition that tells them apart may be missing. Equal values may be shown once. The panel holds about 83,000 compounds, 20% with a hit somewhere; the sample as a whole holds those more often.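 Method: cells in 96-well plates; compound added at one concentration; 48 h incubation; percent growth measured; values under 10 scored active.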 Unmarked numbers belong to inactive results. Activity calls are given as the source filed them.

System: MDA-MB-468 breast
Test: NCI-60 one-dose screen, 48 h (100 = growth as untreated, 0 = no growth, -100 = all killed)
Settings: 10 µM unless noted

Row | Structure (SMILES) | growth
1 | O=[N+]([O-])c1ccccc1N(S(=O)(=O)c1ccccc1)S(=O)(=O)c1ccccc1 | 106% and 90%
2 | O=C(/C=C/c1ccc(Cl)cc1)c1ccc(Cl)cc1 | 88.3%
3 | COC(=O)c1cc(=O)nc(N/N=C/c2ccco2)s1 | 61.7%
4 | O=C(OCCBr)c1ccc(Cl)c([N+](=O)[O-])c1 | -79.8% (active)
5 | C/C(=N\Nc1cc(C)c2ccccc2n1)c1ccccn1 | -63.2% (active)
6 | Cc1ccc(NC(=O)c2ccc(CN3CCOCC3)c(C(F)(F)F)c2)cc1Oc1ccc(-c2[nH]nc3ncnc(N)c23)cc1 | 96.8%
7 | COc1ccc2cc(C(C)C(=O)Nc3ccc(S(=O)(=O)Nc4cc(C)on4)cc3)ccc2c1 (configuration not stated) | 114%
8 | CC(=O)NC1(C(=O)O)CCCC1 | 116%
9 | O=[N+]([O-])c1cccc(N=Cc2ccccc2)c1 | 106%
10 | c1ccc(-c2cn3ccnc3c(-c3ccc4c(c3)ncn4C3CCCCC3)n2)cc1 | 112%
11 | COc1ccc(C2c3ccc4ccccc4c3Oc3ncnc(N)c32)cc1 (configuration not stated) | 86.6%
12 | CCCCN(CCCC)c1ccc(C(=O)O)cc1 | 101%
13 | O=C(O)c1ccnc(Br)c1 | 91.1%
14 | COc1ccc(-c2c(N)noc2-c2cc(OC)c3c(c2)OCCO3)cc1 | -1.87% (active)
15 | C=C[C@@H]1C[C@@H]2Cc3ccccc3N1O2 | 97.8%
16 | COc1ccc(/C=C/c2cccc[n+]2C)cc1 | 73.8%
17 | CN(C)c1ccc(N2Cc3ccccc3OC3=C2C(=O)c2c(O)ccc(O)c2C3=O)cn1 | -59.4% (active)
